Assay [1] deals with Wnt5a (protein binding on small-molecule microarray). Nature of the assay: Wnt5a binders on small-molecule microarray, primary screen, biophysical, 635/667 nm fluorescence (AID 1142).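 Also: fluorescence read at 667 nm with signal to noise per printed feature.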 The note with it: 635 nm fluorescence, higher = more signal.
Assay [2] can be described thus: cell viability in Huh7 cells, primary screen, cytotoxicity control for HCV replication inhibitor project, CellTiter-Glo luminescence, basal, 48 h (AID 1143).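 Also: Huh7 hepatoma cells carrying a hepatitis C replication reporter with no stimulus; test concentration not given here.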 To be noted: Huh7 HCV replicon, higher = more signal, called active from +8 up or from −8 down. (ATP-based viability assays read luminescence as a measure of living cells.)
The nature of assay [3]: P. aeruginosa biofilm formation inhibitors, primary screen, PAO1 strain, BacTiter-Glo luminescence, LB-PBS (AID 1144). To be noted: 12 h, higher = more signal.
Assay [4] is described as follows: CREB reporter modulators without forskolin, primary screen, cell-based, PC12, CRE-LacZ reporter, unstimulated (AID 1145). To be noted: no forskolin, luminescence, 4.5 h, higher = more signal, called active from +8 up or from −8 down.
The nature of assay [5]: CREB reporter modulators under forskolin, primary screen, cell-based, PC12, CRE-LacZ reporter, forskolin-stimulated (AID 1146).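 Also: PC12 cells with 6xCRE LacZ reporter stimulated by forskolin 10 µM; beta-galactosidase reporter signal reflecting CREB driven transcription.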 To be noted: luminescence, 4.5 h, higher = more signal, called active from +8 up or from −8 down.
The target in assay [6] is Streptavidin (Streptomyces avidinii) (UniProt P22629). Put plainly: streptavidin binders on small-molecule microarray, primary screen, artefact control for SMM compound annotation, biophysical, 635/667 nm fluorescence (AID 1147).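 Also: signal reflects streptavidin binding to arrayed compounds as a control protein.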 To be noted: streptavidin binding, higher = more signal.
Sequence of Streptavidin (Streptomyces avidinii) (P22629 whole entry, looked up): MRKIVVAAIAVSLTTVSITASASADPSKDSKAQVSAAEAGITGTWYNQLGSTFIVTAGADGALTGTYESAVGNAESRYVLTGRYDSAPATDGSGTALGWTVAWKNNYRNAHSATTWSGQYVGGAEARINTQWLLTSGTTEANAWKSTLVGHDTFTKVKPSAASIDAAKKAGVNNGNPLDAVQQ
Assay [7] can be described thus: small-molecule binders of probe aInhba, primary screen, biochemical, small-molecule microarray, 635/667 nm fluorescence (AID 1148).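 Also: score merges 667nm spot fluorescence with signal-to-noise for antibody binding to printed compounds.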 The note with it: higher = more signal.
In assay [8] the target is Torsin-1A (Homo sapiens) (UniProt O14656). Nature of the assay: torsin A binders from cell lysate, primary screen, small-molecule microarray, wild-type, 635/667 nm (AID 1149). The note with it: COS7 hTOR1A-WT lysate, 635 nm fluorescence, higher = more signal.
Sequence of Torsin-1A (Homo sapiens) (O14656 whole entry, looked up): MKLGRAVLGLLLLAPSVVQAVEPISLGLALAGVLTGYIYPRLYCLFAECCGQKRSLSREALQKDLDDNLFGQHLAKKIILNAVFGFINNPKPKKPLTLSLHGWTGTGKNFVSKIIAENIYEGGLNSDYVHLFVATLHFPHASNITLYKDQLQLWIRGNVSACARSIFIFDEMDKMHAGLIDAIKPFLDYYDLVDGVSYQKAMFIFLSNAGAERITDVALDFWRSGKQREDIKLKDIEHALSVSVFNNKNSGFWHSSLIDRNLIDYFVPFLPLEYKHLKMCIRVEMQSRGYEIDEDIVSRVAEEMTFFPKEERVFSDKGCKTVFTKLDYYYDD
Assay [9] shares this target. Put plainly: small-molecule binders of mutant TOR1A in lysate, primary screen, cell lysate, small-molecule microarray, COS7 lysate, 635/667 nm fluorescence (AID 1150).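 Also: score pools 667 nm emission and signal to noise measuring lysate protein binding.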 To be noted: COS7 hTOR1A mutant lysate, 635 nm fluorescence, higher = more signal.
Assay [10] relates to Sonic hedgehog protein (Shh). Put plainly: small-molecule binders of Shh protein, primary screen, biochemical, small-molecule microarray, 635/667 nm fluorescence (AID 1151).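 Also: Shh protein binding to compounds spotted on small-molecule microarray slides; score combines spot fluorescence intensity with signal-to-noise across triplicate slides.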 To be noted: small-molecule microarray binding, 635 nm fluorescence; higher = more signal.

Activity calls are given as the source filed them. Unless noted, no rule for the calls is given here.

For `COc1cc2c(cc1OC)CN(C(=O)[C@@H]1[C@H]3C(=O)O[C@H](c4ccccc4)[C@H](c4ccccc4)N3[C@H](c3ccc(O)cc3)[C@@]13C(=O)Nc1ccccc13)CC2`, the composite z-score is 0.33 in assay [1]; 0.523 in assay [6]; 0.121 in assay [7]; 1.05 with Torsin-1A (Homo sapiens) [8]; 0.341 with Torsin-1A (Homo sapiens) [9]; 1.33 in assay [10]. Further, the z-score in [2] is -4.24 (inactive); in assay [3] it was -1.07 (inactive); in [4], 0.685 (inactive); in assay [5], -0.0307 (inactive).

As to `C=CCOC(=O)[C@H]1[C@@H]2C(=O)O[C@@H](c3ccccc3)[C@@H](c3ccccc3)N2[C@@H](c2ccc(OCCOC(=O)[C@H]3C[C@H]4C(=O)N[C@@H](CCCCN(C)C)C(=O)N4[C@H]3c3ccc(O)cc3)cc2)[C@]12C(=O)Nc1ccc(I)cc12`, the composite z-score came out at 0.0259 in assay [1]; 1.23 in assay [6]; 0.135 in assay [7]; 1.94 with Torsin-1A (Homo sapiens) [8]; 1.33 with Torsin-1A (Homo sapiens) [9]; 1.96 in [10]. Moreover, the z-score in assay [2] was -0.264 (inactive); in [3], 0.549 (inactive); in assay [4] it was -0.268 (inactive); in [5], 0.259 (inactive).

On to `Cc1ccc(S[C@]2(C(=O)NCCCN(C)C)CC(=O)N(Cc3cc(C(F)(F)F)cc(C(F)(F)F)c3)[C@@H]2c2ccc(CO)cc2)cc1`, for which the composite z-score in assay [1] is -0.202; in assay [6], -0.529; in assay [7], 0.0363; with Torsin-1A (Homo sapiens) [8], -0.0089; in the assay with Torsin-1A (Homo sapiens) [9], -0.256; in assay [10], -0.664. The z-score is -0.0481 (inactive) in assay [2], -0.617 (inactive) in [3], -0.152 (inactive) in [4] and 1.19 (inactive) in assay [5].

On to `C=C(C)[C@@H]1CC=C(C(O)C2C=CC3C(=O)N(C)C(=O)C3N2Nc2ccccc2)CC1` (stereo not given in full), for which the composite z-score in assay [1] is 0.297; in [6], 0.178; in [7], 0.0013; with Torsin-1A (Homo sapiens) [8], 0.425; with Torsin-1A (Homo sapiens) [9] it was 0.385; in assay [10] it was 1.89. The z-score in assay [2] was 0.435 (inactive); in assay [3], -0.309 (inactive); in [4], 0.626 (inactive); in [5], 1.26 (inactive).

Turning to `C=CCOC(=O)[C@H]1[C@@H]2C(=O)O[C@@H](c3ccccc3)[C@@H](c3ccccc3)N2[C@@H](c2ccc(OCCOC(=O)[C@@H]3C[C@@H]4C(=O)N[C@@H](CC(C)C)C(=O)N4[C@@H]3c3ccc(O)cc3)cc2)[C@]12C(=O)Nc1ccccc12`, the composite z-score in assay [1] is 0.384; in [6], 0.359; in [7], 0.0442; with Torsin-1A (Homo sapiens) [8] it was 0.941; in the assay with Torsin-1A (Homo sapiens) [9], 0.95; in assay [10], 2.08. The z-score was -1.37 (inactive) in [2], -1.04 (inactive) in assay [3], -0.541 (inactive) in assay [4] and 0.0707 (inactive) in [5].

Consider `C=CCC(OC(C)=O)[C@@H]1[C@@H](N(Cc2ccc(-c3ccccc3)cc2)C(=O)c2ccc(-c3ccccc3)cc2)c2cc(OCCCO)ccc2N1C(=O)Cc1ccc2ccccc2c1` (stereo not given in full), for which the composite z-score in assay [1] is 0.102; in assay [6] it was 0.497; in [7] it was 0.0051; in the assay with Torsin-1A (Homo sapiens) [8], -0.395; with Torsin-1A (Homo sapiens) [9] it was 0.42; in assay [10], 0.523. Besides, the z-score in [2] was 0.315 (inactive); in [3], -0.0138 (inactive); in [4], 0.208 (inactive); in assay [5] it was 0.411 (inactive).

For the compound `COCCOC(=O)N1C(=O)[C@@]2(c3cc(C#CCNC(N)=O)ccc31)[C@H](C(=O)N1CCN(c3ncccn3)CC1)[C@H]1C(=O)O[C@H](c3ccccc3)[C@H](c3ccccc3)N1[C@@H]2c1ccc(OCCO)cc1`, the composite z-score came to 0.344 in assay [1]; 0.619 in assay [6]; 0.0154 in assay [7]; 1.44 with Torsin-1A (Homo sapiens) [8]; 0.453 with Torsin-1A (Homo sapiens) [9]; 0.911 in [10]. The z-score in [2] was 0.0164 (inactive); in assay [3] it was -0.82 (inactive); in [4], 1.04 (inactive); in [5] it was -0.0748 (inactive).

Regarding `CC(C)(C)OC(=O)CC[C@]1(C(=O)N2CCOCC2)N=C(c2ccc(OCCCO)cc2)O[C@H]1c1ccccc1N=[N+]=[N-]`, the composite z-score in [1] is 0.846; in assay [6], 1.42; in assay [7], 0.236; in the assay with Torsin-1A (Homo sapiens) [8], 0.64; with Torsin-1A (Homo sapiens) [9], 1.7; in assay [10] it was -0.371. The z-score is -0.884 (inactive) in assay [2], 1.17 (inactive) in assay [3], 1.31 (inactive) in [4] and -1.4 (inactive) in [5].

As for `NCCCCCNC(=O)[C@@H]1C[C@@H]2C(=O)N[C@@H](Cc3ccccc3)C(=O)N2[C@@H]1c1ccc(O)cc1`, the composite z-score in assay [1] turned out to be 0.0588; in [6], 1.38; in assay [7] it was 0.174; with Torsin-1A (Homo sapiens) [8], 0.202; with Torsin-1A (Homo sapiens) [9] it was 0.394; in assay [10], 1.2. Moreover, the z-score is 0.0478 (inactive) in assay [2], -0.35 (inactive) in assay [3], 0.281 (inactive) in assay [4] and -0.629 (inactive) in assay [5].

With `COC(=O)[C@]1(CCC(=O)OC(C)(C)C)N=C(c2ccc(OCCCO)cc2)O[C@@H]1c1ccccc1CN=[N+]=[N-]`, the composite z-score in assay [1] is 0.714; in assay [6] it was 0.0874; in [7], 0.24; in the assay with Torsin-1A (Homo sapiens) [8], -0.351; with Torsin-1A (Homo sapiens) [9], -0.0282; in [10], 0.712. For the same compound, the z-score in [2] was -4.56 (inactive); in assay [3], 0.283 (inactive); in [4] it was 1.77 (inactive); in assay [5], -0.955 (inactive).

Take `COCCOC(=O)N1C(=O)[C@@]2(c3cc(C#CCC(C(=O)OC)C(=O)OC)ccc31)[C@H](C(=O)N1CCN(c3ncccn3)CC1)[C@H]1C(=O)O[C@H](c3ccccc3)[C@H](c3ccccc3)N1[C@@H]2c1ccccc1OCCO`: the composite z-score in assay [1] turned out to be 0.833; in assay [6], 0.39; in assay [7], 0.326; with Torsin-1A (Homo sapiens) [8], 0.135; with Torsin-1A (Homo sapiens) [9] it was 0.579; in assay [10] it was 2.19. For the same compound, the z-score is -3.78 (inactive) in [2], 1.13 (inactive) in assay [3], -0.337 (inactive) in assay [4] and -0.374 (inactive) in assay [5].

On to `COCCOC(=O)N1C(=O)[C@@]2(c3cc(C#CCC(C(=O)OC)C(=O)OC)ccc31)[C@H](c1ccccc1OCCO)N1[C@H](c3ccccc3)[C@H](c3ccccc3)OC(=O)[C@H]1[C@@H]2C(=O)N1CCN(c2ncccn2)CC1`, for which the composite z-score worked out at 0.621 in [1]; 0.635 in assay [6]; 0.0384 in [7]; 1.01 with Torsin-1A (Homo sapiens) [8]; 1.19 with Torsin-1A (Homo sapiens) [9]; 1.89 in assay [10]. For the same compound, the z-score in assay [2] is -4.45 (inactive); in assay [3], -1.09 (inactive); in [4] it was -0.479 (inactive); in assay [5], 1.7 (inactive).

Consider `COc1ccc(CCNC(=O)[C@@H]2c3ccccc3C(=O)N(Cc3ccccc3Cl)[C@H]2c2ccc(CO)cc2)cc1`, for which the composite z-score in assay [1] was 0.177; in assay [6], -0.001; in [7], -0.0645; with Torsin-1A (Homo sapiens) [8], 0.25; in the assay with Torsin-1A (Homo sapiens) [9], 0.0327; in [10], -0.214. Further, the z-score was -0.124 (inactive) in assay [2], 0.603 (inactive) in [3], 0.701 (inactive) in assay [4] and -0.977 (inactive) in assay [5].

As to `COc1ccc(C(O)C2C=CC3C(=O)N(Cc4ccccc4)C(=O)C3N2n2cnnc2)cc1OCc1ccccc1` (stereo not given), the composite z-score in assay [1] is 0.0401; in assay [6], 0.296; in assay [7], -0.0962; with Torsin-1A (Homo sapiens) [8], -0.476; in the assay with Torsin-1A (Homo sapiens) [9], 0.562; in assay [10], -0.733. The z-score in assay [2] was -2.81 (inactive); in assay [3] it was -2.01 (inactive); in assay [4], -0.424 (inactive); in [5], -0.0263 (inactive).

Values taken from PubChem BioAssay.
